Of roughly 7,900 targets only a part is listed; those with a hit were picked by preference. About 0.6% of all pairs of compound and target were hits.

Drawing on the supplement of paper PMC10849652, this text covers log2 fold change for 36 targets.

Sequence of UniProt Q5U3C3 (Q5U3C3 whole entry, looked up): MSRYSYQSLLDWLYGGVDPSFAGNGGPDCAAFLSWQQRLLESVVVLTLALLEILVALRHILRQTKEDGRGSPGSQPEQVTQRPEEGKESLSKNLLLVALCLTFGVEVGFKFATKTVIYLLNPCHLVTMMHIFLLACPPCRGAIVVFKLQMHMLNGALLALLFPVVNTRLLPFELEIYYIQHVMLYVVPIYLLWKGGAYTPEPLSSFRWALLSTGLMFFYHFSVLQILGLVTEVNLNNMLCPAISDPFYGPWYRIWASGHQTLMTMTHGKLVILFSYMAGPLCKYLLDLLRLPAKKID
Sequence of UniProt Q9BUB7 (Q9BUB7 whole entry, looked up): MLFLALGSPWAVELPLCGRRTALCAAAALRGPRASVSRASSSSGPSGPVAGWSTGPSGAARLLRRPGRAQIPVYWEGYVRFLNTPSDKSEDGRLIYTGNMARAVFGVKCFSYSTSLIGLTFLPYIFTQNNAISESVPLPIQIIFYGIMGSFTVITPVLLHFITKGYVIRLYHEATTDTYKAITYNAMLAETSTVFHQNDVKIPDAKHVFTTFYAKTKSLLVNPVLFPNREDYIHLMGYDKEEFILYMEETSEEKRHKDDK
Sequence of UniProt Q6VEQ5 (Q6VEQ5 whole entry, looked up): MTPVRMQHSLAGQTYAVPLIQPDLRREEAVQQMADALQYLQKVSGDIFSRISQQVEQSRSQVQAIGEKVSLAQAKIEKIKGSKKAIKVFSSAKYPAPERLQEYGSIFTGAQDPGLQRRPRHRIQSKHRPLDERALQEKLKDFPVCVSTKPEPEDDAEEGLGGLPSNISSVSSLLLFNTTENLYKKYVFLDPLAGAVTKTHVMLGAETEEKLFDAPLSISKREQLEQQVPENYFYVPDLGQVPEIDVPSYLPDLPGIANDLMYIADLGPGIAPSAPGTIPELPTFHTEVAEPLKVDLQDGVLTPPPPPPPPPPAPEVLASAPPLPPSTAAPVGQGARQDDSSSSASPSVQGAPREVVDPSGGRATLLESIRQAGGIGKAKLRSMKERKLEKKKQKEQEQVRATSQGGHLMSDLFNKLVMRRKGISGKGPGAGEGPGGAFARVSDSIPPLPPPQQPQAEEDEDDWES
Sequence of UniProt Q12888 (Q12888 whole entry, looked up): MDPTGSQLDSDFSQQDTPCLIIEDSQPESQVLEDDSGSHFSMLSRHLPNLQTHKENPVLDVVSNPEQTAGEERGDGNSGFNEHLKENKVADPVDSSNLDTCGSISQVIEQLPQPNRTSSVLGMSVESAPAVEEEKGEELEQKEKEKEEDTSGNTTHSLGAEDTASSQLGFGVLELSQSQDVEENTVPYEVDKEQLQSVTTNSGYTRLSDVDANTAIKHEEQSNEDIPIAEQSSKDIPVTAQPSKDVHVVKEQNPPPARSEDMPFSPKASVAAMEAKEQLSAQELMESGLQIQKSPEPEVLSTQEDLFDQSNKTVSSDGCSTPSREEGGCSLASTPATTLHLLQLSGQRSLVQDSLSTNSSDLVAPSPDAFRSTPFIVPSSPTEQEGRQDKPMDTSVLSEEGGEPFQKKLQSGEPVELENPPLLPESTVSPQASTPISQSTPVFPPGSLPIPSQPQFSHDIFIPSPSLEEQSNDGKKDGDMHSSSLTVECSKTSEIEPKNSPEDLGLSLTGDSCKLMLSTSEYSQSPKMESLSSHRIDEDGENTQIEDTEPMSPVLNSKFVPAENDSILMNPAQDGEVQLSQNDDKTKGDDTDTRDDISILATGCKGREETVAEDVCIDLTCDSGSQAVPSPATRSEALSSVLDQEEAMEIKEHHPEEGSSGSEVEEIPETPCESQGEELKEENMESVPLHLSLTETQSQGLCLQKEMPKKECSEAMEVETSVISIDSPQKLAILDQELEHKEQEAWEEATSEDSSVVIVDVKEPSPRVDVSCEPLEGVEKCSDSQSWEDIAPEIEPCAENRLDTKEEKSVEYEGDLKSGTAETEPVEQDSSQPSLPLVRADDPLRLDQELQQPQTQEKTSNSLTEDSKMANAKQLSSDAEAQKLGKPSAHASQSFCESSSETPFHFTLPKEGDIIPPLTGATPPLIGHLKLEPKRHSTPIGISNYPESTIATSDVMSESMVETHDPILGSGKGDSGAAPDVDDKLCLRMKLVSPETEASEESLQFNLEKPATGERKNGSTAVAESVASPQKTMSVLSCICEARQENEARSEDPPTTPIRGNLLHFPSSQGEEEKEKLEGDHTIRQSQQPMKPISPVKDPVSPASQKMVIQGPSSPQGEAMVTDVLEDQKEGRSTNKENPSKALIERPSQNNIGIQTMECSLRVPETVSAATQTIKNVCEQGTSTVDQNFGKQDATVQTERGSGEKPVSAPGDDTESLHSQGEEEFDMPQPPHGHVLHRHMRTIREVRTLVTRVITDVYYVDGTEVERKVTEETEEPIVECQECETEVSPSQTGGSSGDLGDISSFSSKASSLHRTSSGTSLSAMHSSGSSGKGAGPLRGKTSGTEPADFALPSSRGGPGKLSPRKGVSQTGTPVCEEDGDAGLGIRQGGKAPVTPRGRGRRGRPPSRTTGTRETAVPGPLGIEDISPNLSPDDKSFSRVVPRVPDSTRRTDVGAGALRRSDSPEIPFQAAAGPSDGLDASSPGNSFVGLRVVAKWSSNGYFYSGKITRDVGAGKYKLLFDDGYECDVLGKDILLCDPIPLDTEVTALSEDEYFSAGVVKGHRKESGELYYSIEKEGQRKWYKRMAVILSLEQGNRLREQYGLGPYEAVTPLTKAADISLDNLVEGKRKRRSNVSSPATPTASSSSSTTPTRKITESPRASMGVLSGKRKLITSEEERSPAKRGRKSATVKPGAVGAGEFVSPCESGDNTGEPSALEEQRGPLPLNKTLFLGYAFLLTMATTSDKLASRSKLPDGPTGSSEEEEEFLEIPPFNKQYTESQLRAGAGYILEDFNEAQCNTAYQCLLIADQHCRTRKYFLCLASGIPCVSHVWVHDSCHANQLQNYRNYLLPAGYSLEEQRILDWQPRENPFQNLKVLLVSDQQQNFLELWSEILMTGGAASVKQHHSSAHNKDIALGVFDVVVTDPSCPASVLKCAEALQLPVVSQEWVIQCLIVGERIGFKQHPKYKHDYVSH
Sequence of UniProt P30291 (P30291 whole entry, looked up): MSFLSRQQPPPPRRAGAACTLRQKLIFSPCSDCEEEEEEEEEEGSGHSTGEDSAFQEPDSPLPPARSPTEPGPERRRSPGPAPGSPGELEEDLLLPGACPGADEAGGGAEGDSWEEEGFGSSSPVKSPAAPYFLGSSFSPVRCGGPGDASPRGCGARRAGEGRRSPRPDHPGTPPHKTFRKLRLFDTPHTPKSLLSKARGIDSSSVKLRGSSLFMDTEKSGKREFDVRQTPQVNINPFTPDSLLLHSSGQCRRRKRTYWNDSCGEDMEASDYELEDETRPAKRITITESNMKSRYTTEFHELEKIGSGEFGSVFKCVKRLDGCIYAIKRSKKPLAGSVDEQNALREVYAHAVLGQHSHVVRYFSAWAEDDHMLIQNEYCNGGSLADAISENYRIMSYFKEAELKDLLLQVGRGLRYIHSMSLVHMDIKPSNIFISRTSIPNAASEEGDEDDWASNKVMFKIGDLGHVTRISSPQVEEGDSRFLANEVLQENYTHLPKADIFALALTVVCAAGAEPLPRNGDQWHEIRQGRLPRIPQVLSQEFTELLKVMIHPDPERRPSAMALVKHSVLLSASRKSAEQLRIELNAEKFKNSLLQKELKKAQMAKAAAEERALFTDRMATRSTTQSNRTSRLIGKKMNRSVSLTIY
Sequence of UniProt Q7Z392 (Q7Z392 whole entry, looked up): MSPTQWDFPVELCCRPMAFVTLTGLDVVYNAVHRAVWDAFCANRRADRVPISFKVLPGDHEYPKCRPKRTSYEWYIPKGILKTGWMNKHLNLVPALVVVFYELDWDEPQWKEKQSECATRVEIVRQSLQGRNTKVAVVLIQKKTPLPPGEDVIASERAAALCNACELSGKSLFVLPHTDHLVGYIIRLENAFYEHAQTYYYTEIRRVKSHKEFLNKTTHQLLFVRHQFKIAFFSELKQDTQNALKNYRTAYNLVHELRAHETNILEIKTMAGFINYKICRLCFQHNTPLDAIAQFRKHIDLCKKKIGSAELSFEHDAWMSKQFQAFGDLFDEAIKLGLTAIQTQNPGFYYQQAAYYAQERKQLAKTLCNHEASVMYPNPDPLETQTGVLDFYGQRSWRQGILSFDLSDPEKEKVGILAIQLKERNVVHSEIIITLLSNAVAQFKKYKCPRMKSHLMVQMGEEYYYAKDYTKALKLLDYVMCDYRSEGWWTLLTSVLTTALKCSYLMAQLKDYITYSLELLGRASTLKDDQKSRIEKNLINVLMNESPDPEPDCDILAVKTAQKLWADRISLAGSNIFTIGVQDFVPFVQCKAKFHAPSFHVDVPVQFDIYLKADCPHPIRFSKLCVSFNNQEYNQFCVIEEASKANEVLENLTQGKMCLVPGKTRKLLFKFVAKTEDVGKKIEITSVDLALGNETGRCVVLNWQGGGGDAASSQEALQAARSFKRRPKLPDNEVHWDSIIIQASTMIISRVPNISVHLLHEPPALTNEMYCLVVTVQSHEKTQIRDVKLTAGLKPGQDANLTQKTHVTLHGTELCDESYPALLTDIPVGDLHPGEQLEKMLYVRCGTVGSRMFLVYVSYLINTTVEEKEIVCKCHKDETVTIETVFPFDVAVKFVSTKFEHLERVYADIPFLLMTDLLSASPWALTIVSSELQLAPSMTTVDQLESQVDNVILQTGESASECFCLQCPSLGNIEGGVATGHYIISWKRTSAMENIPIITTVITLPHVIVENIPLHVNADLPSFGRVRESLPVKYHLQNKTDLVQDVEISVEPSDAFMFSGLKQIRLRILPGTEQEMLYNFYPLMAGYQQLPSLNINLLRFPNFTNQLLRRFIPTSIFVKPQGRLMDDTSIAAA
Sequence of UniProt P07951 (P07951 whole entry, looked up): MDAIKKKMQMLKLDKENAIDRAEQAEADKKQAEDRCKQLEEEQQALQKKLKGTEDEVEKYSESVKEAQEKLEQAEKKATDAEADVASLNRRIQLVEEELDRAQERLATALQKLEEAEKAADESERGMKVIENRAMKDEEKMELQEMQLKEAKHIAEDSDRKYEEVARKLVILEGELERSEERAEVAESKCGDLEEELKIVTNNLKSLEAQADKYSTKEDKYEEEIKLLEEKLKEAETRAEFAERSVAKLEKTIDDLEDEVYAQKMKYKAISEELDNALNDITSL

Compound in one experiment: CS(=O)(=O)N1CCN(Cc2cc3nc(-c4cccc5[nH]ncc45)nc(N4CCOCC4)c3s2)CC1 [pictilisib]
Nature of the experiment: log2 fold change, soluble protein after heating vs DMSO (PISA); higher = thermal stabilisation; K562 cells, 10 uM, 30 min; active = over 0.2 and 3.5 SD of the protein, either way, in both replicates (recomputed). In short, it runs like this: (§1)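 Soluble protein was defined as the supernatant after 21,000xg for 90 min. It came from K562 cells at 2×10^6 cells/mL given 10 μM compound for 30 min, heated in aliquots for 3 min across 48°C-58°C, pooled, and extracted in PBS with 0.5% NP-40 at 4°C, and was quantified by TMTpro 16plex LC-MS/MS with equalised channel sums. Thermal stability against control samples, from duplicates, is reported as log2 fold change.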
As for VPS18 (UniProt Q9P253), the log2 fold change was -0.07 (inactive).
Same read-out and setting: the value for TRAPPC11 (UniProt Q7Z392) was 0.042 (inactive); that for VDAC1 (UniProt P21796) was 0.002 (inactive).
Same read-out and setting: the value for TNPO1 (UniProt Q92973) was -0.02 (inactive).
The same measure, in the same setting: the value for UGDH (UniProt O60701) was 0.022 (inactive).
Turning to UCHL5 (UniProt Q9Y5K5), the log2 fold change was 0.012 (inactive).
On the same count and under the same terms, the value for TP53BP1 isoform 2 (UniProt Q12888) was 0 (inactive); that for VRK1 (UniProt Q99986) was 0.086 (inactive).
Regarding WEE1 (UniProt P30291), the log2 fold change is -0.095 (inactive).
In the case of VTI1A (UniProt Q96AJ9), the log2 fold change was -0.022 (inactive).
The same measure, in the same setting: the value for WASHC2A (UniProt Q641Q2) was 0.038 (inactive); that for TMEM9 (UniProt Q9P0T7) was 0.036 (inactive).
The same measure, in the same setting: the value for VPS33A (UniProt Q96AX1) was -0.083 (inactive); that for TMEM70 (UniProt Q9BUB7) was 0.059 (inactive); that for XRCC5 (UniProt P13010) was -0.047 (inactive).
Still for that read-out and setting: with TRAPPC3 (UniProt O43617) the figure was 0.023 (inactive); with TNPO3 (UniProt Q9Y5L0), 0.077 (inactive); with TPM2 (UniProt P07951), -0.181 (inactive).
As for UBE4B isoform 4 (UniProt O95155), the log2 fold change was 0.063 (inactive).
Still for that read-out and setting: with USP14 (UniProt P54578) the figure was 0.026 (inactive); with VPS50 (UniProt Q96JG6), -0.003 (inactive); with TMEM87B (UniProt Q96K49), 0.055 (inactive).
Same read-out and setting: the value for TMEM263 (UniProt Q8WUH6) was -0.208 (inactive).
On the same count and under the same terms, the value for TYW1 (UniProt Q9NV66) was -0.147 (inactive).
For VPS33B (UniProt Q9H267), the log2 fold change was -0.035 (inactive).
On to TMEM164 (UniProt Q5U3C3), for which the log2 fold change was 0.008 (inactive).
Still for that read-out and setting: the value for WASH2P (UniProt Q6VEQ5) was 0.053 (inactive).
Same read-out and setting: the value for TOMM5 isoform 2 (UniProt Q8N4H5) was -0.086 (inactive); that for TRIP10 isoform 2 (UniProt Q15642) was 0.06 (inactive); that for TMEM106B (UniProt Q9NUM4) was 0.027 (inactive).
The same measure, in the same setting: with TMTC3 (UniProt Q6ZXV5) the figure was 0.032 (inactive); with USP24 (UniProt Q9UPU5), 0.258 (inactive); with VWA8 (UniProt A3KMH1), 0.01 (inactive).
Take UBLCP1 (UniProt Q8WVY7): the log2 fold change is 0.028 (inactive).
Still for that read-out and setting: with VARS2, A0A0G2JL52 the figure was 0.024 (inactive); with TRMT10A (UniProt Q8TBZ6), 0.093 (inactive).

Compound in the next experiment: CS(=O)(=O)c1ccc(-c2cnc(N)c(C(=O)Nc3ccccc3)n2)cc1
The description is as above. In short, it runs like this:
as §1
In the case of VPS18 (UniProt Q9P253), the log2 fold change is -0.008 (inactive).
The same measure, in the same setting: the value for TRAPPC11 (UniProt Q7Z392) was -0.004 (inactive); that for VDAC1 (UniProt P21796) was 0 (inactive).
The same measure, in the same setting: the value for TNPO1 (UniProt Q92973) was -0.008 (inactive).
Still for that read-out and setting: the value for UGDH (UniProt O60701) was -0.106 (inactive); that for UCHL5 (UniProt Q9Y5K5) was 0.023 (inactive); that for TP53BP1 isoform 2 (UniProt Q12888) was 0.025 (inactive).
Regarding VRK1 (UniProt Q99986), the log2 fold change is 0.055 (inactive).
For WEE1 (UniProt P30291), the log2 fold change was -0.3 (inactive).
Still for that read-out and setting: the value for VTI1A (UniProt Q96AJ9) was -0.007 (inactive); that for WASHC2A (UniProt Q641Q2) was 0.025 (inactive); that for TMEM9 (UniProt Q9P0T7) was -0.026 (inactive).
Regarding VPS33A (UniProt Q96AX1), the log2 fold change was -0.031 (inactive).
The same measure, in the same setting: with TMEM70 (UniProt Q9BUB7) the figure was 0.025 (inactive).
The same measure, in the same setting: the value for XRCC5 (UniProt P13010) was 0.037 (inactive); that for TRAPPC3 (UniProt O43617) was -0.003 (inactive); that for TNPO3 (UniProt Q9Y5L0) was -0.028 (inactive).
The same measure, in the same setting: with TPM2 (UniProt P07951) the figure was -0.016 (inactive).
Turning to UBE4B isoform 4 (UniProt O95155), the log2 fold change was 0.016 (inactive).
Still for that read-out and setting: the value for USP14 (UniProt P54578) was 0.006 (inactive).
The same measure, in the same setting: with VPS50 (UniProt Q96JG6) the figure was 0.012 (inactive); with TMEM87B (UniProt Q96K49), 0.01 (inactive).
Still for that read-out and setting: with TMEM263 (UniProt Q8WUH6) the figure was 0.03 (inactive); with TYW1 (UniProt Q9NV66), 0.038 (inactive); with VPS33B (UniProt Q9H267), 0.05 (inactive).
In the case of TMEM164 (UniProt Q5U3C3), the log2 fold change was 0 (inactive).
Turning to WASH2P (UniProt Q6VEQ5), the log2 fold change is -0.002 (inactive).
Still for that read-out and setting: the value for TOMM5 isoform 2 (UniProt Q8N4H5) was 0.043 (inactive); that for TRIP10 isoform 2 (UniProt Q15642) was 0.132 (inactive).
The same measure, in the same setting: the value for TMEM106B (UniProt Q9NUM4) was -0.024 (inactive); that for TMTC3 (UniProt Q6ZXV5) was 0.054 (inactive).
Still for that read-out and setting: the value for USP24 (UniProt Q9UPU5) was 0.062 (inactive).
VWA8 (UniProt A3KMH1): the log2 fold change is 0.01 (inactive).
Same read-out and setting: with UBLCP1 (UniProt Q8WVY7) the figure was 0.063 (inactive); with VARS2, A0A0G2JL52, 0.004 (inactive); with TRMT10A (UniProt Q8TBZ6), 0.012 (inactive).
